# Test results from PubChem BioAssay AID1053205 (Broad Institute, 2014).
# Entries with a potency or affinity are not part of this list. Inconclusive results are not listed. Values without a mark were called inactive.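 How the source made its calls: active means compounds lowering the FRET ratio whose fitted half-maximal concentration is at most twice their top tested dose; inconclusive means flat partial drop between 30 and 70 percent, or bad fit; inactive means the rest.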
# Target: Voltage-dependent L-type calcium channel subunit alpha-1D (Homo sapiens) (UniProt Q01668)
# Sequence (Q01668 whole entry, looked up, the tested form may be a part): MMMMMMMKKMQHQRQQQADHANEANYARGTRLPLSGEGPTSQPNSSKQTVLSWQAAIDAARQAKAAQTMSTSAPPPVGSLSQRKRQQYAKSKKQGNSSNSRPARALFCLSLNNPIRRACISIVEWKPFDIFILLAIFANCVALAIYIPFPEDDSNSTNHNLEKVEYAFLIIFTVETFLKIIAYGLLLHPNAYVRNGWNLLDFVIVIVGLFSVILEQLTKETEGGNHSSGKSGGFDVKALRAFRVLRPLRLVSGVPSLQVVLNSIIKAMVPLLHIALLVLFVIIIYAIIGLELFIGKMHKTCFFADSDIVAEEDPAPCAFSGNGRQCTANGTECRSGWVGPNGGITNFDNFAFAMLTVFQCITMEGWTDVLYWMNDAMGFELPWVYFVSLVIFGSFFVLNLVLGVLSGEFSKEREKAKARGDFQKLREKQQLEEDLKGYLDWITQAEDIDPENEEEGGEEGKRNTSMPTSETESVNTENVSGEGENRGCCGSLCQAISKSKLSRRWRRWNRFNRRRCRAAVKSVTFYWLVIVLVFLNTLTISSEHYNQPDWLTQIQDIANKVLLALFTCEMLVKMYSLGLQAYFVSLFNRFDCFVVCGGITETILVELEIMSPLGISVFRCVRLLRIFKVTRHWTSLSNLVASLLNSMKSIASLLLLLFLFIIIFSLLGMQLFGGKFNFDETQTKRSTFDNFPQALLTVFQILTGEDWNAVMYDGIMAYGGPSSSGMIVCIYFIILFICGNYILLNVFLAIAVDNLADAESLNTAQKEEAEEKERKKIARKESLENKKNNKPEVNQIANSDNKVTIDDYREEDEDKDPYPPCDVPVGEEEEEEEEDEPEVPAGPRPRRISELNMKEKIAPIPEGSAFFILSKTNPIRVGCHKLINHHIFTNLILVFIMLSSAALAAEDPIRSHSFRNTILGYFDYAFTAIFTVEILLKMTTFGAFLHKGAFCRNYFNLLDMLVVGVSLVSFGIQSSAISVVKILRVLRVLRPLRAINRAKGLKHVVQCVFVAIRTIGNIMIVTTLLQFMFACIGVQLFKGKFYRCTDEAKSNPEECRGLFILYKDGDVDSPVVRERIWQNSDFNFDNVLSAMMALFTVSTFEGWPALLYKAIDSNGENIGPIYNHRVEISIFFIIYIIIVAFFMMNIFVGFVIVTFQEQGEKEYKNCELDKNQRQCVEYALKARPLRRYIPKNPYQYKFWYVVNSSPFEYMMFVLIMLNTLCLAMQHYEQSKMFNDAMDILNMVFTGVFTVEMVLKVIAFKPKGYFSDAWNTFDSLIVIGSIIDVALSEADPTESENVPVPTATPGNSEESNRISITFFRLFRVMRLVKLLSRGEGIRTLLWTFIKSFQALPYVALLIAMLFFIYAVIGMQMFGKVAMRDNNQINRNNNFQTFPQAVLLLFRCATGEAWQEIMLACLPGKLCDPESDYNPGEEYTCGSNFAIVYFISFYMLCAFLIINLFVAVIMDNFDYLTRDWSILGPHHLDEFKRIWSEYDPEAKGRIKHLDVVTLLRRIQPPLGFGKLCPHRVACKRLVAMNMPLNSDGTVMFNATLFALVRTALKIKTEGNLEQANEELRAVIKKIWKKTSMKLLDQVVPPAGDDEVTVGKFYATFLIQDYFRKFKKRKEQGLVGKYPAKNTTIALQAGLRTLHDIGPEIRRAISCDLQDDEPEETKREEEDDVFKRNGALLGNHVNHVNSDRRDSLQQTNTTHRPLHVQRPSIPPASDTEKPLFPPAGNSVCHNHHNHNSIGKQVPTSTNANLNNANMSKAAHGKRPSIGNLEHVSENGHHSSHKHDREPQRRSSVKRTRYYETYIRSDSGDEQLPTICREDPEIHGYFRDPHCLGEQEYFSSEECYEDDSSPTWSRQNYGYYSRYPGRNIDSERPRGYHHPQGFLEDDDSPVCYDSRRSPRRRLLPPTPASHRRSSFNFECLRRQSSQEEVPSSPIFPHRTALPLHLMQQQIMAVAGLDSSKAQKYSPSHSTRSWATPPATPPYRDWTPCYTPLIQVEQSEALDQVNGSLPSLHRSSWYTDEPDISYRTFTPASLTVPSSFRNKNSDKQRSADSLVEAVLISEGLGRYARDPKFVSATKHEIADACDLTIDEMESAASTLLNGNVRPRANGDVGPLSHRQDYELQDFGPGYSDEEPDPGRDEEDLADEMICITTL
# Assay: disruptors of CaV1.3 IQ/ICDI domain association – cell-based, HEK293, YFP-IQ/CFP-ICDI FRET, cherry-picks, dose response (AID 1053205);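 further: 0% = median of neutral control wells and -100% = median of positive control wells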
# Details: HEK293 YFP-IQ/CFP-ICDI FRET ratio, 10 min; series mostly up to 35 µM; FRET change, negative = inhibition: at the top concentration
row,Structure (SMILES),"FRET change, negative = inhibition"
1,COc1ccccc1N1CCN(C2CCC(C)CC2)CC1 (stereo unspecified),-7.09%
2,CCC(C)NC(=S)N1CCN(Cc2ccc3c(c2)OCO3)CC1 (stereo unspecified),23.1%
3,Cc1c(C(=O)NCc2ccc3c(c2)OCCO3)sc(=O)n1Cc1ccccc1F,16.7%
4,Cc1nc(CCNC(=O)Cc2ccc(Cl)cc2)cs1,-11.5%
5,CC(=O)Oc1ccc(C(=O)Nc2cc(C)on2)cc1,58.3%
6,Cc1cc(-n2c(=O)c(C#N)cc3c(=O)n4ccccc4nc32)no1,473%
7,O=C(O)c1cccc(Nc2nc(-c3cc4ccccc4oc3=O)cs2)c1,192%
8,Nc1nc(-c2cc(O)ccc2[N+](=O)[O-])cc(-c2ccccc2)c1[N+](=O)[O-],191% [at 16 µM]
9,NC(=O)c1cc([N+](=O)[O-])ccc1NCc1cccnc1,-28.9%
10,Cc1noc(C)c1S(=O)(=O)N(CC(=O)N1CCCCCC1)c1ccc(C(C)C)cc1,150%
11,COCCNC(=S)N/N=C/c1ccc(-c2ccc([N+](=O)[O-])cc2)o1,399%
12,Cc1cc(=O)oc2cc(OC(=O)c3cncc(Br)c3)ccc12,-2.73%
13,O=c1[nH]c(Nc2ccccc2Cl)cc2ccccc12,-0.01%
14,CC(=O)c1sc(N/N=C\c2ccc(N(C)C)cc2)nc1C,204%
15,O=c1[nH]c(=O)c2nc(-c3ccc(Cl)cc3)cnc2[nH]1,201%
16,CCN(CC)c1ccc2cc(S(=O)(=O)c3ccc(Cl)cc3)c(=O)oc2c1,423% [at 16 µM]
17,COCc1cc(C)nc(SCC(=O)Oc2ccc(Cl)cc2)c1C#N,0.592%
18,Fc1ccc(-c2nc3ccccn3c2NCc2ccc3c(c2)OCO3)cc1,71.1% [at 16 µM]

row,Structure (SMILES),"FRET change, negative = inhibition"
1,CCCOc1c(Br)cc(C2C3=C(CCCC3=O)N(C)C3=C2C(=O)CCC3)cc1OC,109% [at 16 µM]
2,COc1ccccc1C(=O)c1cc2ccc(O)cc2oc1=O,76.2%
3,CNNC(=S)NC1CC2CC1C1C=CCC21 (stereo unspecified),4.34%
4,CCOc1ccc(-n2c(SCC(=O)Nc3nccs3)nnc2-c2ccoc2C)cc1,-21.4%
5,Clc1ccccc1C1=CC(c2ccco2)n2ncnc2N1 (stereo unspecified),193% [at 16 µM]
6,CCc1ccccc1S(=O)(=O)Cc1ccc(C(=O)N2CCN(c3ccccc3OC)CC2)o1,11%
7,COC(=O)C1=CN(Cc2ccc(OC)c(OC)c2)C=C(C(=O)OC)C1c1cccc(F)c1,106%
8,O=C(c1cccc(Cl)c1)N1CCC(=O)N(C(COCc2ccccc2)Cc2ccccc2)CC1 (stereo unspecified),5.96%
9,N#Cc1c(NCCCO)nc(NCc2ccccc2)c2c1CCN(Cc1ccccc1)C2,42.7%
10,Cc1c(C(=O)NCc2cccc([N+](=O)[O-])c2)sc(=O)n1Cc1cccc(F)c1,-14.7%
11,CC(C)CCN(CCC(C)C)CC(O)Cn1c2ccccc2c(=O)c2ccccc21 (stereo unspecified),20.5%
12,CC(C)c1ccc(/C=C2\Oc3c(ccc(O)c3CN3CCN(C)CC3)C2=O)cc1,470%
13,COc1ccc(CNC(=O)c2sc(=O)n(Cc3ccc(C)cc3)c2C)cc1OC,4.95% [at 8 µM]
14,N#C/C(=C\c1ccco1)C(=O)Nc1cccc2ncccc12,2.87%
15,O=C(CCCn1c(=O)c2sccc2n(Cc2cc(=O)n3ccccc3n2)c1=O)NCc1ccco1,3.52%
16,Cc1cc2cc(CNC(=O)c3ccco3)ccc2n1C,152%
17,c1ccc(-c2cn3nc4c(nc3n2)CCCC4)cc1,478%
18,N#C/C(=C\c1ccc(N2CCOCC2)o1)C(=O)NCCc1ccccc1,166% [at 8 µM]
